# Reference: PubChem BioAssay
# Molecular target: Neurogenic locus notch homolog protein 3 (Homo sapiens) (UniProt Q9UM47)
# Experiment: small molecules binding NOTCH3 protein – biochemical, 635/667 nm fluorescence, primary screen (AID 1096)
# Settings: small-molecule microarray, 635 nm fluorescence, higher = more signal
# Neurogenic locus notch homolog protein 3 (Homo sapiens), sequence (Q9UM47 whole entry, looked up): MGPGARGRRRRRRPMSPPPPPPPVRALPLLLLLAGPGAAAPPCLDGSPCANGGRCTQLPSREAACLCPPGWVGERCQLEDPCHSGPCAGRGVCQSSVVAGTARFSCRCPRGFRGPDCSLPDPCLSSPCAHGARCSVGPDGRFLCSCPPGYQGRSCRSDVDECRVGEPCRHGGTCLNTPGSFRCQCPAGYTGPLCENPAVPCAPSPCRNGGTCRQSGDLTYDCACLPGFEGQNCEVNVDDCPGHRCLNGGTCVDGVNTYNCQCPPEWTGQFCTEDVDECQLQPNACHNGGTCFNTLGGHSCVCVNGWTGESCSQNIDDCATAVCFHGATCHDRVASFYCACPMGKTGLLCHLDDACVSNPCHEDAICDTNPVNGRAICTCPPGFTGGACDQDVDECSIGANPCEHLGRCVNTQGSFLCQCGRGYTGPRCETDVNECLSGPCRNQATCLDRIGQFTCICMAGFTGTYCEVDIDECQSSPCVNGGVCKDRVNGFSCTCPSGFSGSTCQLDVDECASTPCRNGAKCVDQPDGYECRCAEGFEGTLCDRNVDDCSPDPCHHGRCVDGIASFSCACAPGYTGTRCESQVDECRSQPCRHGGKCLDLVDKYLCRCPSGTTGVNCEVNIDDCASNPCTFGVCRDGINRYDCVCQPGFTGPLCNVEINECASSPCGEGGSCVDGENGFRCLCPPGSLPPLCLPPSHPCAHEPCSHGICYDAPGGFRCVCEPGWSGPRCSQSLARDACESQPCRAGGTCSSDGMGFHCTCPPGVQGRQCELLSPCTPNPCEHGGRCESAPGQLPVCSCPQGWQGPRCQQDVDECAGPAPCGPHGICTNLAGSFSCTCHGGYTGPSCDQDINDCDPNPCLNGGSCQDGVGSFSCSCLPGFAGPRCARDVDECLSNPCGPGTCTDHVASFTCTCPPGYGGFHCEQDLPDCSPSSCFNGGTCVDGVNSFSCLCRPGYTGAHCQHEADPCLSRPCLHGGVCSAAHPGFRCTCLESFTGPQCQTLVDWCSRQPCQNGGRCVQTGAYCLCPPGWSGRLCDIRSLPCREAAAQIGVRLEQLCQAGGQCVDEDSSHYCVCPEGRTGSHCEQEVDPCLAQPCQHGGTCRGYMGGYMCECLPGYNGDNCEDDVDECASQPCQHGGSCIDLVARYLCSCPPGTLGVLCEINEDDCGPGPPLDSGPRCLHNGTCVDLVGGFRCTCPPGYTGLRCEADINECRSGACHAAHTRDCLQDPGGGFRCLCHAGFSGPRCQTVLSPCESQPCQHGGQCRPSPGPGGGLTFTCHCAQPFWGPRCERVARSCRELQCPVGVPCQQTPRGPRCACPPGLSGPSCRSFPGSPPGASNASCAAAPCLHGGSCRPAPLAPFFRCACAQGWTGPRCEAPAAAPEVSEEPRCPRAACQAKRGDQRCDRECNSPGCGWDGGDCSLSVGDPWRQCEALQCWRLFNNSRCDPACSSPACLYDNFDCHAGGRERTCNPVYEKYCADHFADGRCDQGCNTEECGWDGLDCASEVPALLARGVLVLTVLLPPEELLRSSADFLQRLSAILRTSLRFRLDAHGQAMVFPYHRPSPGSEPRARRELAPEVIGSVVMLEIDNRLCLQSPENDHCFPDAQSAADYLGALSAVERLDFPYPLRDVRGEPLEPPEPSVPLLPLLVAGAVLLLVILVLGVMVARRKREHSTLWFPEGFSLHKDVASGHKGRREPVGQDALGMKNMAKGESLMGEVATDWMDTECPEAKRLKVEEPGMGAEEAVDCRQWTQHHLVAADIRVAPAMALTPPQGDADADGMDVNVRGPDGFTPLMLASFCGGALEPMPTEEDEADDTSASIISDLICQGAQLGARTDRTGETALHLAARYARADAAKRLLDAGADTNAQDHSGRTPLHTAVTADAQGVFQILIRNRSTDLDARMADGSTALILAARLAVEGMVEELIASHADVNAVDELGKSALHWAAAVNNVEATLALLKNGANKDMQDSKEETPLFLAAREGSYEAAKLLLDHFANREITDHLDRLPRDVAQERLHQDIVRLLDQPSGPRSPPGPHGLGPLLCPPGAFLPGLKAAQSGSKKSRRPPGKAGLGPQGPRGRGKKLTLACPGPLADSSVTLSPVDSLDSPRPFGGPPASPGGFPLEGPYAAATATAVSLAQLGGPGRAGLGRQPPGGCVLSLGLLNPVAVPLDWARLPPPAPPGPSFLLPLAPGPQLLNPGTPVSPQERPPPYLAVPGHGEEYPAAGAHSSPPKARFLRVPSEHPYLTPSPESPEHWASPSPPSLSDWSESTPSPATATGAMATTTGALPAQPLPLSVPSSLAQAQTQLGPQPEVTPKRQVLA
row,SMILES,composite z-score
1,[N-]=[N+]=Nc1ccccc1[C@H]1OC(c2ccc(OCCCO)cc2)=N[C@@]1(Cc1ccccc1)C(=O)N1CCCCC1,1.08
2,CCCNC(=O)[C@@]1(c2ccc([N+](=O)[O-])cc2)CC(=O)N(C2CCCCC2)[C@@H]1c1ccc(CO)cc1,1.04
3,CN1C(=O)C2C=CC(C(O)c3ccccn3)N(N(c3ccccc3)c3ccccc3)C2C1=O (stereo unspecified),-0.343
4,COCCOC(=O)N1C(=O)[C@@]2(c3cc(C#CC4=CCCCC4)ccc31)[C@H](c1ccc(O)cc1)N1[C@H](c3ccccc3)[C@H](c3ccccc3)OC(=O)[C@H]1[C@@H]2C(=O)N1CCN(c2ncccn2)CC1,-0.756
5,C[N+](C)(C)CCCCCCNC(=O)[C@H]1C[C@H]2C(=O)N[C@@H](Cc3ccccc3)C(=O)N2[C@H]1c1ccc(O)cc1,0.98
6,O=C1NC(=O)C2C1C=CC(C(O)c1cccc3ccccc13)N2Nc1ccc(Cl)cc1Cl (stereo unspecified),1.04
7,COC(=O)[C@@]1(Cc2ccc(F)cc2)[C@H]2c3cc(C(=O)N4CCCC4)n(CCc4ccc(O)c(O)c4)c3C[C@H]2CN1C(=O)c1ccccc1,-1.04
8,O=C(CS)NCCCCCCNC(=O)[C@H]1C[C@H]2C(=O)N[C@@H](Cc3ccccc3)C(=O)N2[C@H]1c1ccc(O)cc1,0.635
9,C#CCN([C@@H](Cc1ccc(O)cc1)C(=O)OC)[C@@H](/C=C/C1CC1)[C@H](O)Cc1ccccc1,0.337
10,CCOC(=O)c1ccc(NC(=O)O[C@H]2[C@H](OC(=O)Nc3ccc4c(c3)OCO4)[C@@H](OC(=O)Nc3ccc4c(c3)OCO4)[C@@H](OC)O[C@@H]2CO)cc1,1
11,O=c1n(-c2ccccc2)c(=O)n2n1CC(COc1ccccc1)=C([C@H](O)CCc1ccccc1)[C@@H]2CO,-0.196
12,COc1ccc([Si](C)(C)[C@@H]2[C@@H](CC(=O)N3Cc4ccccc4C[C@H]3CO)O[C@]3(C(=O)N(Cc4cccc(N5C(=O)c6cccc7cccc5c67)c4)c4ccccc43)[C@H]2C)cc1,1.09
13,CN(C)C(=O)[C@]1(CCS(=O)(=O)c2ccccc2)N=C(c2ccc(OCCCO)cc2)O[C@@H]1c1ccccc1N=[N+]=[N-],1.05
14,COC(=O)[C@@]1(Cc2ccc(OC)cc2)[C@H]2c3cc(C(=O)N4CCCC4)n(Cc4c(-c5ccccc5)noc4C)c3C[C@H]2CN1C(=O)c1ccccc1,1.04
15,O=C1O[C@H](c2ccccc2)[C@H](c2ccccc2)N2[C@H]1[C@@H](C(=O)O)[C@]1(C(=O)Nc3ccc(C#CC4=CCCCC4)cc31)[C@H]2c1ccc(O)cc1,0.966
16,COc1cc2c(cc1OC)CN(C(=O)[C@@H]1[C@H]3C(=O)O[C@H](c4ccccc4)[C@H](c4ccccc4)N3[C@H](c3ccc(OCCO)cc3)[C@@]13C(=O)Nc1ccccc13)CC2,1.15
17,COC(=O)[C@@]1(Cc2ccccc2)[C@H]2c3cc(C(=O)N(C)C)n(CCN4CNCC4=O)c3C[C@H]2CN1C(=O)c1ccccc1,0.0743
18,CN(C)c1ccc(C(O)C2C=CC3C(=O)N(c4ccccc4)C(=O)C3N2Nc2ccc([N+](=O)[O-])cc2)cc1 (stereo unspecified),1.13

row,SMILES,composite z-score
1,C=C(C)c1cc2c(c(CCCCCC)n1)[Si](C(C)C)(C(C)C)OC2,-0.64
2,O=C1O[C@@H](c2ccccc2)[C@@H](c2ccccc2)N2[C@@H](c3ccc(O)cc3)[C@]3(C(=O)Nc4ccc(C#CC5(O)CCCCCC5)cc43)[C@@H](C(=O)NC[C@H](O)c3ccccc3)[C@H]12,-0.0872
3,COCCCNC(=O)[C@@]1(Cc2ccccc2N=[N+]=[N-])N=C(c2ccc(OCCCO)cc2)O[C@H]1c1ccccc1,0.74
4,O=C1O[C@H](c2ccccc2)[C@H](c2ccccc2)N2[C@H]1[C@@H](C(=O)Nc1nc3ccccc3s1)[C@]1(C(=O)Nc3ccc(C#CCCO)cc31)[C@H]2c1ccc(O)cc1,1.13
5,COC(=O)[C@@]1(Cc2ccccc2)[C@H]2c3cc(C(=O)N(C)C)n(CCc4ccc(O)c(OC)c4)c3C[C@H]2CN1C(=O)c1ccccc1,0.489
6,O=C1OCC=C[C@H]2OC34C=CCN(c5ccc(Cl)cc5)C(=O)[C@H]3N(CCO)C(=O)[C@@H]4[C@@H]12 (stereo partly specified),-0.368
7,CC(C)Cc1ccc(CN2CC[C@@H](NC(=O)Nc3ccccc3)C2)cc1,-0.963
8,C=CCC(OC(C)=O)[C@@H]1[C@@H](N(Cc2cc3ccccc3o2)C(=O)c2ccc(-c3ccccc3)cc2)c2cc(OCCCO)ccc2N1C(=O)c1ccc2ccccc2c1 (stereo partly specified),0.391
9,Cc1ccc(S[C@]2(C(=O)O)CC(=O)N(Cc3ccccc3Cl)[C@@H]2c2ccc(CO)cc2I)cc1,-0.162
10,COCCCNC(=O)[C@@]1(Sc2ccc(C)cc2)CC(=O)N(C2CCCCC2)[C@@H]1c1ccc(CO)cc1,0.0236
11,COCC1=C2[C@@H](CCc3ccccc3)OB(O)C[C@@H]2[C@@H]2C(=O)C=CC(=O)[C@@H]2C1,1.12
12,COc1ccc([Si](C)(C)[C@@H]2[C@@H](CCn3cc([C@H](O)c4ccccc4)nn3)O[C@]3(C(=O)N(Cc4ccc(N5CCC5=O)cc4)c4ccccc43)[C@H]2C)cc1,-0.231
13,CCOc1cc(C(O)C2C=CC3C(=O)N(C)C(=O)C3N2Nc2ccccc2)ccc1O (stereo unspecified),0.679
14,C=C(C(=O)CC[C@@H](OC(C)=O)c1ccc(CO)o1)C(C)C,0.982
15,CC(=O)NCCCC[C@@H]1NC(=O)[C@@H]2C[C@H](C(=O)NCCCC[N+](C)(C)C)[C@H](c3ccc(O)cc3)N2C1=O,1.09
16,CCOC(=O)C1CCCCN1 (stereo unspecified),0.738
17,C=CCOC(=O)[C@H]1[C@@H]2C(=O)O[C@@H](c3ccccc3)[C@@H](c3ccccc3)N2[C@@H](c2ccc(OCCOC(=O)[C@@H]3C[C@@H]4C(=O)N[C@@H](CCCCN(C)C)C(=O)N4[C@@H]3c3ccc(O)cc3)cc2)[C@]12C(=O)Nc1ccccc12,1.05
18,CCCC[C@@H]1C[C@H]1[C@@H](NC(=O)c1cccs1)c1ccc(C(F)(F)F)cc1,-0.182
